# Results as given in PubChem BioAssay (EPA / NIEHS).
# Active and inactive are the calls of the source. Rule for the calls: active = hit-call score of the fitted dose curve at least 0.9, where 1 is the maximum; inactive = score below 0.9.
# Read-out: flavin-containing dimethylaniline monooxygenases 3 (FMO3), FMO3 (gene 2328)
# Experiment: LTEA_HepaRG_FMO3: Life Technologies and Expression Analysis (LTEA) Assay for flavin-containing dimethylaniline monooxygenases 3 (FMO3) using HepaRG (AID 2283453);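 for AC50: FMO3 transcript by TaqMan qRT-PCR normalized to ACTB GAPDH and POLR2A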
# Conditions: mRNA level, 48 h; actives raise or lower the signal
# Method: LTEA_HepaRG is a cell based, multiplexed-readout assay that uses HepaRG, a human liver cell line, with measurements taken at 48 hours after chemical dosing on a 96-well plate.LTEA_HepaRG_FMO3 is one of 102 assay component(s) measured in the LTEA HepaRG cell culture assay. It is a marker of NR mediated metabolism.Data from the assay component LTEA_HepaRG_FMO3 was analyzed into 1 endpoint. This assay endpoint, LTEA_HepaRG_FMO3, was analyzed with bidirectional fitting relative to DMSO as the negative control and baseline of activity. Using a type of inducible reporter, measures of mRNA induction for gain or loss-of-signal activity can be used to understand regulation of transcription factor activity. To generalize the intended target to other relatable targets, this assay endpoint is annotated to the oxidoreductase intended target family, where the subfamily is […].
# A total of 1060 chemcials from the ToxCast library were tested in eight-point concentration-response experiments. Cell culture and cytotoxicity assays were conducted at Thermo Fisher Scientific's Custom Services facility (Madison, WI). A single lot of human HepaRG cells (Thermo Fisher Scientific, Frederick, MD) was used for the cell culture experiments. 96-well format collagen type I coated plates of human HepaRG cells were prepared using established methods. Briefly, cryopreserved HepaRG cells were thawed, plated at a density of approximately 100,000 cells/well in HepaRG Thaw, Plate, and General Purpose media (HPRG770, Thermo Fisher Scientific), and incubated for 48 hours. 0.5% DMSO was selected as vehicle control to balance the requisite need of DMSO in HepaRG cultures to maintain differentiation (for example, baseline metabolism, proportions of hepatocytes vs. cholangiocytes), while enabling further hepatic receptor pathway activation (for example, PXR and CAR) in response to chemical exposure. 48 hours after plating, the culture medium was replaced with HepaRG Serum-Free Incudtion Media. Cells were exposed to each test chemical in duplicate and maintained in CO2 incubators for another 48 hours. Chemical plates were thawed to room temperature and 200x concentrations of treatment groups were prepared. 8-point conentration-reponse curves were made with the highest exposure at 100 uM, followed by half-log dilutions, all in 0.5% DMSO. Each test plate contained variouse controls, induction positive controls (1mM phenobarbital), cytotoxicity positive controls ([…] aflatoxin B1), vehicle controls (0.5% DMSO), and total lysis controls (0.5% DMSO). Cell morphology images were taken using an Essen IncuCyte FLR automated microscope, with six 96-well plates imaged in about 24 minutes. Images were captured and exported and JPEG files. Spent culture media was transfered to black-well plates for the LDH assay, and remaining media was sorted at -80 C for later use. Cells were treated with RLT buffer and frozen until shipped for gene expression analysis. Total RNA was isolated from the cell suspension in 75 uL of Buffer RLT (Qiagen, Germantown, MD 20874) by Quintiles/Expression Analysis (Durham, NC) using a custom isolation procedure. Total RNA from each plate well was transferred to a preamplification plate. Fluidigm's 96.96 Dynamic ArrayTM (Fluidigm, Amsterdam, the Netherlands) technology was used for gene expression analyses by quantitative reverse transcription polymerase chain reaction (qRT-PCR, performed by Quintiles/Expression Analysis, Durham, NC)89. Standard TaqManTM Assays (Applied Biosystems/ThermoFisher Scientific, Foster City, CA) were used to assess the expression of 93 genes selected based on their selectivity and sensitivity to important hepatic receptors known to be modulated by environmental chemicals; importance in human hepatocyte functionality; and hepatotoxicity. […]
Compound,outcome,AC50
CCOP(=S)(OCC)Oc1ccc([N+](=O)[O-])cc1,inactive,–
CCCOc1nn(C(=O)NS(=O)(=O)c2ccccc2C(=O)OC)c(=O)n1C,inactive,–
CCOC(=O)COc1cc(-c2nn(C)c(OC(F)F)c2Cl)c(F)cc1Cl,inactive,–
Cc1nn(-c2cc(NS(C)(=O)=O)c(Cl)cc2Cl)c(=O)n1C(F)F,inactive,–
COc1cc(OC)nc(Sc2cccc(Cl)c2C(=O)O)n1,inactive,–
CC(C)[C@H](C(=O)O[C@H](C#N)c1cccc(Oc2ccccc2)c1)c1ccc(Cl)cc1,inactive,–
O=[N+]([O-])c1cc(C(F)(F)F)c(Cl)c([N+](=O)[O-])c1Nc1ncc(C(F)(F)F)cc1Cl,–,27.7 µM (active)
COP(=O)(OC)OC(Br)C(Cl)(Cl)Br (stereo not given),inactive,–
CNC(=O)Oc1cccc2c1OC(C)(C)O2,inactive,–
CC(=NC#N)N(C)Cc1ccc(Cl)nc1,inactive,–
CCC(=NOC/C=C/Cl)C1=C(O)CC(C2CCOCC2)CC1=O (stereo not given),inactive,–
Cc1cc(C2CC2)nc(Nc2ccccc2)n1,inactive,–
O=c1ccc(=O)[nH][nH]1,inactive,–
CCOP(=S)(OCC)OC(Cl)C(Cl)(Cl)Cl (stereo not given),inactive,–
Nc1c(Cl)cc([N+](=O)[O-])cc1Cl,–,50 µM (active)
CCOP(=S)(OCC)Oc1ccc2c(C)c(Cl)c(=O)oc2c1,–,81.1 µM (active)
CCCCOC(=O)c1ccccc1C(=O)O,inactive,–
C[N+]1(C)CCCCC1,inactive,–
Nc1nc(N)nc(NC2CC2)n1,inactive,–
CCc1cnc(C2=NC(C)(C(C)C)C(=O)N2)c(C(=O)O)c1 (stereo not given),inactive,–

Compound,outcome,AC50
CC(COc1ccc(Oc2ccccc2)cc1)Oc1ccccn1 (stereo not given),inactive,–
CCCSP(=O)(OCC)SCCC,inactive,–
N#CSCSC#N,–,83.2 µM (active)
Cc1ccn2nc(S(=O)(=O)Nc3c(F)cccc3F)nc2n1,inactive,–
O=C(O)c1cc(Oc2ccc(C(F)(F)F)cc2Cl)ccc1[N+](=O)[O-],inactive,–
CN(C)C(=O)Nc1cccc(C(F)(F)F)c1,inactive,–
COc1ccc(C(=CC(=O)N2CCOCC2)c2ccc(Cl)cc2)cc1OC,inactive,–
CC(C)N(C(=O)SCC(Cl)=C(Cl)Cl)C(C)C,inactive,–
C=C(C)[C@H]1Cc2c(ccc3c2O[C@@H]2COc4cc(OC)c(OC)cc4[C@@H]2C3=O)O1,–,5.89 µM (active)
CCOP(=O)(NC(C)C)Oc1ccc(SC)c(C)c1 (stereo not given),inactive,–
CCCSP(=O)(OCC)Oc1ccc(Br)cc1Cl (stereo not given),inactive,–
COP(=O)(NC(C)=O)SC (stereo not given),inactive,–
C[Si](Cn1cncn1)(c1ccc(F)cc1)c1ccc(F)cc1,–,37.5 µM (active)
CN(C)NC(=O)CCC(=O)O,inactive,–
CC[C@H](C)[C@H]1O[C@]2(C=C[C@@H]1C)C[C@@H]1C[C@@H](C/C=C(\C)[C@@H](O[C@H]3C[C@H](OC)[C@@H](O[C@H]4C[C@H](OC)[C@@H](NC)[C@H](C)O4)[C@H](C)O3)[C@@H](C)/C=C/C=C3\CO[C@@H]4[C@H](O)C(C)=C[C@@H](C(=O)O1)[C@]34O)O2,–,15.5 µM (active)
CCC(=O)Nc1ccc(Cl)c(Cl)c1,inactive,–
CNC(=O)ON=C(C)SC,inactive,–
CCc1cccc(C)c1N(C(=O)CCl)C(C)COC (stereo not given),inactive,–
CCCCN(CC)c1c([N+](=O)[O-])cc(C(F)(F)F)cc1[N+](=O)[O-],inactive,–
CC1(C(=O)Nc2ccc(O)c(Cl)c2Cl)CCCCC1,inactive,–
